Measured values as given in the supplement of paper PMC11732987, “Enantioselective OTUD7B fragment discovery through chemoproteomics screening and high-throughput optimisation” (Communications Chemistry, 2025).

Assays:
Test in all cases: log2 ratio of Biotin-Ahx-Ub-VS probe labelling (fragment/DMSO); higher = less target engagement (more negative = stronger competition), active = hit call of the paper (q ≤ 0.05, log2 ratio ≤ -1)
Conditions in all cases: compound concentration: 200 uM; treatment time: 3 h
[1] = molecular target: USP34 (UniProt Q70CQ2)
Method in brief: (§1)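 The table lists average log2 ratios of fragment over vehicle, from an unpaired t-test on global-median-normalised Spectronaut label-free quantities. Proteins with ≥2 unique peptides were used. Samples were HEK293T lysate (495 µg) treated in triplicate with fragment at 200 µM or vehicle for 3 h, then with Biotin-Ahx-Ub-VS (0.5 µM final) for 1 h, with labelled DUBs NeutrAvidin-enriched and run by diaPASEF LC-MS/MS.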

[2] = molecular target: T1, USP36 (UniProt Q9P275)
T1 sequence (whole entry): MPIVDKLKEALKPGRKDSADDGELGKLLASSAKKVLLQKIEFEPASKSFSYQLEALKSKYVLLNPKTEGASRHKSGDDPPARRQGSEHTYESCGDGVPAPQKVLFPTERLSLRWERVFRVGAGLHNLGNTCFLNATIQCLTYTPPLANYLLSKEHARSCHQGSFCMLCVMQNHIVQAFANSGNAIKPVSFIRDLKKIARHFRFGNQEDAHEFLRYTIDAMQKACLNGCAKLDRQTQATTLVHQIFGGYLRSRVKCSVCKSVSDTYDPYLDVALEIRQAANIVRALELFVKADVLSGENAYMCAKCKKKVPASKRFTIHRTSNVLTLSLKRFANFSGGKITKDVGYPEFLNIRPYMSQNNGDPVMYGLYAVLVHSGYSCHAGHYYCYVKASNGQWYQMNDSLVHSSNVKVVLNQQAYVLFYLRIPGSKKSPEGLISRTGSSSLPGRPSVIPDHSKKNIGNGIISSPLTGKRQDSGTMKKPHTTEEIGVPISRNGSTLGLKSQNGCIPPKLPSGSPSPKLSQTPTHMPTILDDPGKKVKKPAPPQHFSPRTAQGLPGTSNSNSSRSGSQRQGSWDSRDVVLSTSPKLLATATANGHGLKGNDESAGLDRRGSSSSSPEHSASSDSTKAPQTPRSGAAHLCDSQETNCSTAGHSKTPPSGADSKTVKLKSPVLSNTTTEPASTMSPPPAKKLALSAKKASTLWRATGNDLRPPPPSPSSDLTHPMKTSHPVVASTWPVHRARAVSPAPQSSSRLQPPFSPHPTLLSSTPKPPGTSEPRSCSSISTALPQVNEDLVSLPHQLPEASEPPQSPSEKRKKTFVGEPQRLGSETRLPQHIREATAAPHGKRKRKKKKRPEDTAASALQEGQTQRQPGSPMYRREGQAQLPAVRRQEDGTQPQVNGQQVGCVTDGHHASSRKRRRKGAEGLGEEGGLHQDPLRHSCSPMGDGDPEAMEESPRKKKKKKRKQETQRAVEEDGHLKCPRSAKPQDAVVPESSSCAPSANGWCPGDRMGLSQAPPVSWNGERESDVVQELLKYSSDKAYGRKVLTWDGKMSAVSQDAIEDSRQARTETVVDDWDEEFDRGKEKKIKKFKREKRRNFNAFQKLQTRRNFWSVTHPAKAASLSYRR
Method in brief: as §1

[3] = molecular target: T2, USP38 (UniProt Q8NB14)
T2 sequence (whole entry): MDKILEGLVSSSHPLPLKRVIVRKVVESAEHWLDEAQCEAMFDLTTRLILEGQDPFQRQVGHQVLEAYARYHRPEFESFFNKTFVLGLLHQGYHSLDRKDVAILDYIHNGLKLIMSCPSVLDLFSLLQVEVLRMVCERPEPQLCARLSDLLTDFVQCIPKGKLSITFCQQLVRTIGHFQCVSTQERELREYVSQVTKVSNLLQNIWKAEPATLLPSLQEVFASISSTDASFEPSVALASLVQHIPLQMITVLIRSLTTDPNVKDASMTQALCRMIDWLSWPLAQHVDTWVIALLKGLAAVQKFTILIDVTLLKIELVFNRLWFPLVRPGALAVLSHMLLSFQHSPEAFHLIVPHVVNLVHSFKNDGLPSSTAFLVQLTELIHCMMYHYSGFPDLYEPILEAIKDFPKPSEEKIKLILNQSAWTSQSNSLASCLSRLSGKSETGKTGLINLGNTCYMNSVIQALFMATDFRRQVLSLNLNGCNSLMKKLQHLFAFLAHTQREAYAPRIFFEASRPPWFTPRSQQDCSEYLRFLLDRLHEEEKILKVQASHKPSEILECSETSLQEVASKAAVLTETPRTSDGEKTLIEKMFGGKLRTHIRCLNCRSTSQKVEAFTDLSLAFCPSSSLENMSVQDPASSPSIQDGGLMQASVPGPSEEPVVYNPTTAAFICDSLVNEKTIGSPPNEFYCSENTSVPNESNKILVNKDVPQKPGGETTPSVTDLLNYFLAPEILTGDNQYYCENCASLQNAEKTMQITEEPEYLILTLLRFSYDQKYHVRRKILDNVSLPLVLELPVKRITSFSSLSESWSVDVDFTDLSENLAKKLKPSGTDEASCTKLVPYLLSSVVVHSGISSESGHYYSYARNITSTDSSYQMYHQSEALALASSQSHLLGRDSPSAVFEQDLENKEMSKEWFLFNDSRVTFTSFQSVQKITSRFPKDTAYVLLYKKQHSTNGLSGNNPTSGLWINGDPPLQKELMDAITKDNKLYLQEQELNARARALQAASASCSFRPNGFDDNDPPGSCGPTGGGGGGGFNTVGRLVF
Method in brief: as §1

[4] = molecular target: T3, USP39 (UniProt Q53GS9)
T3 sequence (whole entry): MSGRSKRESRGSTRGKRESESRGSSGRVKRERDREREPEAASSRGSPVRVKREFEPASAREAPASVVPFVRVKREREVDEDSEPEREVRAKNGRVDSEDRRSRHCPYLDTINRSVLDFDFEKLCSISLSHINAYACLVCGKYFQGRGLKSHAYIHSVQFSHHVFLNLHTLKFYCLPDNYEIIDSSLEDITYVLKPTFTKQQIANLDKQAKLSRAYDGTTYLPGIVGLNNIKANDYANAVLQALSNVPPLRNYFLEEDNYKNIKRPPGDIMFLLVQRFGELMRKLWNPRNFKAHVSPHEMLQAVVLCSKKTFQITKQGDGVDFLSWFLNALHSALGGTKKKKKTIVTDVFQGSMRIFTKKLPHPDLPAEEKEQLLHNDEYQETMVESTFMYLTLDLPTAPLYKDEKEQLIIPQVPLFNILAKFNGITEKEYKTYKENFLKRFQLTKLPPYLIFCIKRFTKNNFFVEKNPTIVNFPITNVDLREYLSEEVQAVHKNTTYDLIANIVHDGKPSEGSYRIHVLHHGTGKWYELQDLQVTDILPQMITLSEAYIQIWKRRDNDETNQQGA
Method in brief: as §1

[5] = molecular target: T4, USP4 (UniProt Q13107)
T4 sequence (whole entry): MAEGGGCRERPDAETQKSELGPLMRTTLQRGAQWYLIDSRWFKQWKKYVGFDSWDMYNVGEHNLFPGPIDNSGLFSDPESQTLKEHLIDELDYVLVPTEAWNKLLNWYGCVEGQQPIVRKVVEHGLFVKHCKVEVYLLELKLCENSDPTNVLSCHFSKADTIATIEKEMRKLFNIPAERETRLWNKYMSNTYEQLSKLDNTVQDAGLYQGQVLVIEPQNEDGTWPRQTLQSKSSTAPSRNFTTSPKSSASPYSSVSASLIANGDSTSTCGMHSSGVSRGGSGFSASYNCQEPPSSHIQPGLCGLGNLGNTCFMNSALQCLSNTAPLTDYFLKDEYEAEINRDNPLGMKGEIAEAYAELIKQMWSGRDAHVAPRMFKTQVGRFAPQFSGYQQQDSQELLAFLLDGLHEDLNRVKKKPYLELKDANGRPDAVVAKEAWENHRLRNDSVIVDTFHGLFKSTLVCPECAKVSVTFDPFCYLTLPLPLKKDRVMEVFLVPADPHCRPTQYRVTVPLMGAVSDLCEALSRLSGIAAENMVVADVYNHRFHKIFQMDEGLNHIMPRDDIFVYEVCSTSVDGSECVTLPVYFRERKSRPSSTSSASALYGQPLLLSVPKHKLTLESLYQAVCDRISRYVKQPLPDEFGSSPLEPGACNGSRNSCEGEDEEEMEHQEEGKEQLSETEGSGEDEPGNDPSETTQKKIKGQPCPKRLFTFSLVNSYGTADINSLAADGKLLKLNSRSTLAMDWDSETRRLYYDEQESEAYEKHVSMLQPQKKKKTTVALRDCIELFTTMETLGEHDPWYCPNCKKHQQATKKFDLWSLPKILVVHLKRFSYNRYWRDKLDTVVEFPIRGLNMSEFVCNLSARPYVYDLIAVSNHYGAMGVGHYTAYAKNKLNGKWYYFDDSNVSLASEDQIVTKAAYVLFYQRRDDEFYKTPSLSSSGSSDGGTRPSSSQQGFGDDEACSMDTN
Method in brief: as §1

Measured: log2 ratio of Biotin-Ahx-Ub-VS probe labelling

Sequence of USP34 (Q70CQ2 whole entry, the tested form may be a part): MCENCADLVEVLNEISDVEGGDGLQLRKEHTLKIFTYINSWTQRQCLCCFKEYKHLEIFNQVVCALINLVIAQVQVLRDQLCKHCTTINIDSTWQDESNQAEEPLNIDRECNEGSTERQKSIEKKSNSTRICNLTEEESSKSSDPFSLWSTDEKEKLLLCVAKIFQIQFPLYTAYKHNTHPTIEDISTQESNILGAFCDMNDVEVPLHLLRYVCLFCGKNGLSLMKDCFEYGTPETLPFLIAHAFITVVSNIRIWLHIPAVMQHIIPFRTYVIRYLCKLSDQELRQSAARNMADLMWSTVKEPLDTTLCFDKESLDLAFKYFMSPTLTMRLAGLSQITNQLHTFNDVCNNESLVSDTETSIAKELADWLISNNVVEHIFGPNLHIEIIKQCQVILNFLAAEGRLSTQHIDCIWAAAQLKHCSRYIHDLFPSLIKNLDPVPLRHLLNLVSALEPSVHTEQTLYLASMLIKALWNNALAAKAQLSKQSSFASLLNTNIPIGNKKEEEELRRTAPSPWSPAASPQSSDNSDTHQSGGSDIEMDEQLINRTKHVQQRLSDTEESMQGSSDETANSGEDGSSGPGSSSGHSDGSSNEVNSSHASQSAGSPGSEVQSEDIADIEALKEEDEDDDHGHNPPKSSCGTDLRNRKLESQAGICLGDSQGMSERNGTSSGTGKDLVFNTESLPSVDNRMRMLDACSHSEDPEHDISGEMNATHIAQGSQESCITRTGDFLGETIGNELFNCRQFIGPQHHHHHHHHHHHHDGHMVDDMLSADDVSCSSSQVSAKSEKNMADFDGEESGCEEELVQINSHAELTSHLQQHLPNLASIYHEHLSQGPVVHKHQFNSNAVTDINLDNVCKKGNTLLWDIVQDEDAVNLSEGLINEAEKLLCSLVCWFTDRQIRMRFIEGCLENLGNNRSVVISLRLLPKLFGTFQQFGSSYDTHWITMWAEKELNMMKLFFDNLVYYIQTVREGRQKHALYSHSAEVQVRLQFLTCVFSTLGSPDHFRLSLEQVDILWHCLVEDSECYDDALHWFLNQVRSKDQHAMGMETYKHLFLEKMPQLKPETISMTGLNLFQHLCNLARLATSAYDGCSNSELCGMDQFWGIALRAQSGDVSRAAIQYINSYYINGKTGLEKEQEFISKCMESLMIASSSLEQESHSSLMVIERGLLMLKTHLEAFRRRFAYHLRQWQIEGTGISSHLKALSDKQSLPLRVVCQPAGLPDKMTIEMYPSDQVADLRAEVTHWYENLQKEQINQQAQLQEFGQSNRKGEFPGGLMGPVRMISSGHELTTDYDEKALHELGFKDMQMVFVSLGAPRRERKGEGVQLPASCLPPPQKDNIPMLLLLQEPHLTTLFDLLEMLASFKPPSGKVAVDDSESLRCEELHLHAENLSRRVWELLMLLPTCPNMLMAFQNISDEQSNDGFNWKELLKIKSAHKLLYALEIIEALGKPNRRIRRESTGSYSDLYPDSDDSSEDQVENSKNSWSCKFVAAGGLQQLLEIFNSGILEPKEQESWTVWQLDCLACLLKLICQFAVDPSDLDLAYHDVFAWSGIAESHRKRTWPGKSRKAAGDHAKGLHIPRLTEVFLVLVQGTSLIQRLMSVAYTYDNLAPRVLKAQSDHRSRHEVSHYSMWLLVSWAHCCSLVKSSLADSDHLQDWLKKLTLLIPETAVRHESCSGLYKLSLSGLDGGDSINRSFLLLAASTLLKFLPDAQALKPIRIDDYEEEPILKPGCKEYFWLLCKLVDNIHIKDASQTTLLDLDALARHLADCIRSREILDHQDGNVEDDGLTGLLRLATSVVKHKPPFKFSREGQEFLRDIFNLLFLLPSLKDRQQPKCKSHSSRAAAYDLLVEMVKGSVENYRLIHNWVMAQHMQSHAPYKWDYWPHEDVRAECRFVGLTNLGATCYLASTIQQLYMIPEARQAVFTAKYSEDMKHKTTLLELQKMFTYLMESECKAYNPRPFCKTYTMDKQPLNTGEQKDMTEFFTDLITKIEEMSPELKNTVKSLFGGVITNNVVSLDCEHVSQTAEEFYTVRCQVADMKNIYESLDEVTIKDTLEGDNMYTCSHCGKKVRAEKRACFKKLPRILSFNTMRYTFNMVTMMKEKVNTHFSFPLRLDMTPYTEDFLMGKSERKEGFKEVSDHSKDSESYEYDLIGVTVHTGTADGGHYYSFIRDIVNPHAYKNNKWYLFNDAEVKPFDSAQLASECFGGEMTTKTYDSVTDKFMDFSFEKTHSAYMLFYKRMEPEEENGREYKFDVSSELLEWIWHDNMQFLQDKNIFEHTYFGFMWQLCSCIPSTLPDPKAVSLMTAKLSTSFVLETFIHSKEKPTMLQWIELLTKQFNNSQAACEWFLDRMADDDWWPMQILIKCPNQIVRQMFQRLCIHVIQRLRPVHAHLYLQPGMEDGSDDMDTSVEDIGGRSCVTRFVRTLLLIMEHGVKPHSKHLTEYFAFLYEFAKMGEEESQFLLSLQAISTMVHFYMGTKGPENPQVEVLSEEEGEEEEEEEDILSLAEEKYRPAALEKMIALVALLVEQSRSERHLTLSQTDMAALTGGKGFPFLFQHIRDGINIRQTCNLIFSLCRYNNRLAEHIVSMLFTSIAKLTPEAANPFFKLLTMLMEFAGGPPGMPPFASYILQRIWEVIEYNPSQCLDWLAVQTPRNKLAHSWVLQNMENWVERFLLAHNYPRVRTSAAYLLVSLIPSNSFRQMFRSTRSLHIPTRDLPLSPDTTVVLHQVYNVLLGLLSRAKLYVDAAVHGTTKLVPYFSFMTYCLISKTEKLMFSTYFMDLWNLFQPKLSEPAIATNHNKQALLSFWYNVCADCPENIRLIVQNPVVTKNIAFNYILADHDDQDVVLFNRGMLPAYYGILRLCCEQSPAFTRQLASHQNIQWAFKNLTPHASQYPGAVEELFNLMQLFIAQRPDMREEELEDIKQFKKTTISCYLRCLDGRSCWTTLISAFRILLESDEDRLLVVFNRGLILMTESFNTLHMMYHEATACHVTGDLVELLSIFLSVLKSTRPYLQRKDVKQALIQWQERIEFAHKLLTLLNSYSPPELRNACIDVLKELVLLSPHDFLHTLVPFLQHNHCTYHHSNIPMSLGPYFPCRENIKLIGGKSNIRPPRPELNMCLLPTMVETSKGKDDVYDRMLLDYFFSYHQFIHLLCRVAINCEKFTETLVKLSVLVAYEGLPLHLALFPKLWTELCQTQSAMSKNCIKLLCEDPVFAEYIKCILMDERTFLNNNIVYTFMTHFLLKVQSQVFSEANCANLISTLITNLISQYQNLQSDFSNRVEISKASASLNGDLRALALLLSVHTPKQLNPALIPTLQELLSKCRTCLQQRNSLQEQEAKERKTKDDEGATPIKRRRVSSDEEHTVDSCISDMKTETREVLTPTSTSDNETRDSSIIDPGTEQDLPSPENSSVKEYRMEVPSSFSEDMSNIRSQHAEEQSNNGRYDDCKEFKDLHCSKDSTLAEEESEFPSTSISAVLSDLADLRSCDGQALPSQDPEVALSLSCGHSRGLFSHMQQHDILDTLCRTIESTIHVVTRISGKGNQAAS

Cl.O=C(CCl)NCc1cc2c(nc1O)CCCC2
inactive: [1] -0.103 | [2] -0.408 | [3] -0.0702 | [4] -0.212 | [5] -0.0856
